Data on 63 compounds can be found in PubChem BioAssay AID430 (Sanford-Burnham Center for Chemical Genomics, 2006).

SMILES strings stand for the structures. About 1,100 (1.7%) of roughly 63,000 compounds were called active. This is one part of a sample in which actives are shown more often than they occur. Results with a measured potency or affinity are listed apart. Unmarked numbers belong to inactive results. Cut-off read from the data, not from the text of the source: active = cytotoxicity above about 50%; inactive = the rest.

A short description of the test: cytotoxicity in HPDE-C7 cells, cell-based, fluorescence, HTS (AID 430).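 Note: cells exposed to compound for 48 hours before viability readout; 0% = vehicle and 100% = reference cytotoxic drug.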 The conditions noted are these: HPDE-C7 pancreatic duct cells viability, at 10 µM, hits give high values.
Turning to `O=C(Nc1cc(=O)c2ccccc2o1)N1CCOCC1`, the cytotoxicity is 11.2%.
Turning to `O=C(OCc1ccc(F)cc1Cl)c1ccccn1`, the cytotoxicity is 4.8%.
Consider `COc1ccc(C(C)=O)cc1COC(=O)c1ccc(S(=O)(=O)N2CCOCC2)cc1`, for which the cytotoxicity is 21%.
Next, `Cc1ccc(NC(=O)c2nnn(-c3cc(C)cc(C)c3)c2N)cc1`: 55.6% (active).
With `Cc1ccc(Nc2nc(N3CCOCC3)c3ccccc3n2)cc1`, the cytotoxicity was 30.7%.
For `CCOCCOC(=O)COc1ccc(N2C(=O)c3ccccc3C2=O)cc1`, the cytotoxicity is -18.5%.
The figure for `Cc1ccccc1Cc1c(C)nc2c(C(=O)N3CCN(Cc4ccc5c(c4)OCO5)CC3)cnn2c1C` is -6.7%; for `CC1(C)Oc2ccc3ccc(=O)oc3c2-c2cnoc21` it is -3.6%; for `Cc1cc2nc(-c3ccc(SCC(=O)N4CCOCC4)nc3)[nH]c2cc1C` it is -15.5%.
Consider `CC(=O)N1CCc2cc(S(=O)(=O)NC(CC(C)C)C(=O)Nc3cc(C)ccn3)ccc21` (stereo not drawn), for which the cytotoxicity is -6.7%.
Take `Cc1ccccc1-n1c(SCc2cc(=O)n3ccccc3n2)nc2[nH]ncc2c1=O`: the cytotoxicity was -8%.
As for `COCCOC(=O)C(C#N)c1nc2ccccc2nc1N1CCN(Cc2ccccc2)CC1` (stereo not drawn), the cytotoxicity was 8.9%.
For `COc1ccc(Cc2nc(-c3ccc(NC(=O)c4cccnc4)cc3)no2)cc1`, the cytotoxicity is 27.4%.
Turning to `O=C(Nc1cnn(Cc2ccccc2)c1)c1cc2nc(-c3ccco3)cc(C(F)(F)F)n2n1`, the cytotoxicity is 6%.
The figure for `CCCCN(C)S(=O)(=O)c1ccc(C(=O)Nc2nnc(-c3cccs3)o2)cc1` is 59.9% (active).
As for `Clc1ccc(SCCn2ccnc2)cc1`, the cytotoxicity was -0.3%.
Take `CCCN(CCO)Cc1cccc(Cl)c1`: the cytotoxicity is 6.6%.
Turning to `CCOc1ccc(-c2nnn(CC(=O)Nc3cc(OC)ccc3OC)n2)cc1OCC`, the cytotoxicity is 69.5% (active).
Turning to `O=C(c1ccc2ccccc2c1)N1CCN(c2ccccc2)CC1`, the cytotoxicity was -4.8%.
Take `CCCNC(=O)c1cc(-c2ccco2)on1`: the cytotoxicity is -2.4%.
Take `Cc1ccc(C(=O)CSC2=C(C#N)C(c3ccco3)C3=C(CC(C)(C)CC3=O)N2)cc1` (stereo not drawn): the cytotoxicity was 7.1%.
Next, `O=C(Nc1ccc(Nc2ccccc2)cc1)c1ccc(Br)o1`: 76.8% (active); `CCCn1c(=O)c(C(=O)Nc2nnc(CC)s2)c(O)c2ccccc21`: 51.2% (active); `O=C(C1COc2ccccc2O1)N1CCN(c2ccc(F)cc2)CC1` (stereo not drawn): -9%.
Turning to `COc1ccc(-n2nnnc2SCC(=O)c2ccc(O)c(O)c2)cc1`, the cytotoxicity is 17.9%.
On to `Cc1csc(SCC(=O)Nc2c(C)n(C)n(-c3ccccc3)c2=O)n1`, for which the cytotoxicity is 3.8%.
With `CCC(=O)Nc1cc(-c2nn(C)c(=O)c3ccccc23)ccc1N1CCCCC1`, the cytotoxicity is 5.4%.
As for `CCOC(=O)N1CCN(c2c(NCc3cccs3)c(=O)c2=O)CC1`, the cytotoxicity was 46.8%.
As to `Cc1ccc(SC(C)C(=O)N2CCCC2)cc1` (stereo not drawn), the cytotoxicity was 5.9%.
With `Cc1cccn2c(=O)c3cc(C#N)c(=N)n(CCN4CCOCC4)c3nc12`, the cytotoxicity was 5%.
Next, `COc1ccc(OC)c(S(=O)(=O)Nc2cc(OC)c(Cl)cc2OC)c1`: 5.6%; `CCSc1nc(N)c2c3c(sc2n1)CN(C)CC3`: -22%.
Turning to `Nc1nc2nccc(-c3ccc(Cl)cc3)n2n1`, the cytotoxicity is 3.6%.
As for `N#Cc1ccc(CSc2nnc(-c3cnccn3)o2)cc1`, the cytotoxicity is -3%.
Take `COc1cccc(C2=NOC(C(=O)NCc3ccc(F)cc3)C2)c1` (stereo not drawn): the cytotoxicity was 60.3% (active).
For the compound `CCOC(=O)c1[nH]c(C)c(C(=O)Nc2cc(Cl)ccc2C)c1C`, the cytotoxicity is 60.6% (active).
With `COc1cccc(-n2c(CNC(=O)OC(C)(C)C)n[nH]c2=S)c1`, the cytotoxicity was 2.9%.
The figure for `Cc1cccc(N2CCN(C(=O)c3cn(C)c(=O)c4c3c3ccccc3n4C)CC2)c1C` is 53.7% (active); for `CC1CCC(C(=O)NC(C(=O)NCCN2CCC(C)CC2)C(C)C)CC1` (stereo not drawn) it is -16.7%.
As for `O=C1C(=O)N(Cc2ccco2)C(c2cccc(Cl)c2)/C1=C(\O)c1ccc2c(c1)OCCO2` (stereo not drawn), the cytotoxicity is 3.5%.
With `O=C(OCc1nnc(-c2ccccc2)o1)c1cc(=O)c2ccccc2o1`, the cytotoxicity is 1.2%.
As to `CCn1c(SCC(=O)N2CCN(c3ccc(Cl)cc3)CC2)nc2ccccc2c1=O`, the cytotoxicity was 2.2%.
In the case of `CCOc1ccc(CCNC(=O)CCN2C(=O)COc3ccccc32)cc1OCC`, the cytotoxicity is -19.6%.
Regarding `CCC(c1nnnn1Cc1ccco1)N(Cc1cc2cc(OC)ccc2[nH]c1=O)C1CCCCC1` (stereo not drawn), the cytotoxicity was 97.7% (active).
With `COc1ccc(S(=O)(=O)n2nc(OC(=O)c3ccccc3)cc2N)cc1`, the cytotoxicity was 1.9%.
Regarding `c1ccc(-c2ccc(OCCOCCn3cncn3)cc2)cc1`, the cytotoxicity is -14.6%.
Consider `Cc1occc1C(=O)NCc1ccc2c(c1)OCO2`, for which the cytotoxicity was 42.9%.
Take `CC[C@]1(O)C[C@@H]2CN(CCc3c([nH]c4ccccc34)[C@@](C(=O)OC)(c3cc4c(cc3OC)N(C)[C@H]3[C@@](O)(C(=O)OC)[C@H](OC(C)=O)[C@]5(CC)C=CCN6CC[C@]43[C@@H]65)C2)C1`: the cytotoxicity is 67.3% (active).
Consider `Cc1ccccc1-c1cc(-c2ccccc2O)n[nH]1`, for which the cytotoxicity was 25.4%.
The figure for `CCOC(=O)N1CCN(C(=O)c2cn(C)c(=O)c3c2c2ccccc2n3C)CC1` is -11.5%; for `CCCC(=O)Nc1nc2ccc3nc(C)sc3c2s1` it is 9.8%; for `CCOc1cccc(C(=O)Nc2nnc(-c3ccco3)s2)c1` it is 2.3%.
As to `COc1ccc(CCn2c(N)c(C(=O)NCc3ccco3)c3nc4ccccc4nc32)cc1OC`, the cytotoxicity was 32.4%.
In the case of `O=C(CCN1Cc2ccccc2C1)c1ccc2c(c1)OCCO2`, the cytotoxicity was -7.3%.
On to `CCOc1ccccc1NC(=O)CN(c1ccc(C)cc1)S(=O)(=O)c1c(C)noc1C`, for which the cytotoxicity is -19.7%.
With `CCOC(=O)CN(Cc1ccccc1)S(=O)(=O)c1ccc(NC(C)=O)cc1`, the cytotoxicity was -2.7%.
For `COC(=O)c1[nH]c2cc(OC)c(OC)cc2c1NC(=O)c1cccc(OC)c1`, the cytotoxicity was -10.5%.
With `O=C(Cn1nnc(-c2ccc(N3CCOCC3)cc2)n1)OC1CCCCC1`, the cytotoxicity is -25.2%.
For the compound `CCOc1ccc(C(=O)NCC2CCCO2)cc1` (stereo not drawn), the cytotoxicity is 1.4%.
As to `CCOC(=O)c1[nH]c2c(c1C)C(=O)CC(c1ccc(F)cc1)C2` (stereo not drawn), the cytotoxicity is 70.4% (active).
As to `COCCCn1c(=S)[nH]c2ccc(N3CCOCC3)cc2c1=O`, the cytotoxicity was -10.8%.
As to `COc1ccc(N2CCN(C(=O)CSc3ccccc3N)CC2)cc1`, the cytotoxicity is -6.2%.
As for `Cc1nnc(SCCn2c(N3CCN(C)CC3)nc3c2c(=O)n(C)c(=O)n3C)s1`, the cytotoxicity is -5.2%.
